# Measured values taken from PMC8384837, “Expanding the binding specificity for RNA recognition by a PUF domain”.
# Substitutions are numbered along the chain they refer to.
# Legend:
# Experiment in all cases: yeast three-hybrid, YBZ-1, SC-Leu-His + 0.5 mM 3-AT, 4 days
# Settings in all cases: tags: N-Gal4 AD-HA kept; label: inside an RPR1-promoter hybrid RNA with tandem MS2 sites; ssRNA
# PUM1 PUF domain R1-EKK = PUM1 PUF domain R1-EKK (Homo sapiens, UniProt Q14671 828-1176, S863E;R864K;Q867K)
# How it was run: (§1)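 Pumilio-1 PUF domain libraries, randomized (NNK) at the three base-contacting residues of each repeat, were co-expressed with matching RNA elements from a centromeric plasmid in strain YBZ-1 (LexA–MS2 coat fusion, HIS3 reporter). Transformants were plated on SC-Leu (input) and SC-Leu-His + 0.5 mM 3-AT (selection) for four days, and repeat regions were PCR-amplified and Illumina-sequenced. The interaction score is the log2 change in variant frequency from input to selection, with pseudocount 1 where absent.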
# PUM1 PUF domain R4-PYD = PUM1 PUF domain R4-PYD (Homo sapiens, UniProt Q14671 828-1176, N971P;H972Y;Q975D)
# How it was run: as §1
# PUM1 PUF domain R5-LHS = PUM1 PUF domain R5-LHS (Homo sapiens, UniProt Q14671 828-1176, C1007L;R1008H;Q1011S)
# How it was run: as §1
# PUM1 PUF domain R5-GRT = PUM1 PUF domain R5-GRT (Homo sapiens, UniProt Q14671 828-1176, C1007G;Q1011T)
# How it was run: as §1
# PUM1 PUF domain R5-RGA = PUM1 PUF domain R5-RGA (Homo sapiens, UniProt Q14671 828-1176, C1007R;R1008G;Q1011A)
# How it was run: as §1
# PUM1 PUF domain R6-SWS = molecular target: T1, PUM1 PUF domain R6-SWS (Homo sapiens, UniProt Q14671 828-1176, N1043S;Y1044W;Q1047S)
# T1 sequence: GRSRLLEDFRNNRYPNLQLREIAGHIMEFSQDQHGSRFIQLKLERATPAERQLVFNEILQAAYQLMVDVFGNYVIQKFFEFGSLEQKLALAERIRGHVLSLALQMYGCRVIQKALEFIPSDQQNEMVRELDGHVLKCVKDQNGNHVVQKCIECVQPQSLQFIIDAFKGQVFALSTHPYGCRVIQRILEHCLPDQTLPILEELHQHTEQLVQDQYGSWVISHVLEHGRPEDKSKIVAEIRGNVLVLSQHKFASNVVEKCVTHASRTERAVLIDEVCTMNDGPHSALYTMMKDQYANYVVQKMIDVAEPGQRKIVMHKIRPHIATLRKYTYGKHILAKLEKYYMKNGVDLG
# How it was run: as §1
# PUM1 PUF domain R6-VWH = molecular target: T2, PUM1 PUF domain R6-VWH (Homo sapiens, UniProt Q14671 828-1176, N1043V;Y1044W;Q1047H)
# T2 sequence: T1 sequence with S216V, S220H
# How it was run: as §1
# PUM1 PUF domain R8-KHV = PUM1 PUF domain R8-KHV (Homo sapiens, UniProt Q14671 828-1176, N1122K;Y1123H;Q1126V)
# How it was run: as §1
# PUM1 PUF domain R6-RYC = molecular target: T3, PUM1 PUF domain R6-RYC (Homo sapiens, UniProt Q14671 828-1176, N1043R;Q1047C)
# T3 sequence: T1 sequence with S216R, W217Y, S220C
# How it was run: as §1
# PUM1 PUF domain R6-GWR = molecular target: T4, PUM1 PUF domain R6-GWR (Homo sapiens, UniProt Q14671 828-1176, N1043G;Y1044W;Q1047R)
# T4 sequence: T1 sequence with S216G, S220R
# How it was run: as §1
sequence,measurement,setting,value
GGCUAGAACUAGUGGAUCCCCCGGCGCCCGGCGGCUCGAGCCCGGGUAAGUGUAAAUUGUCUGCAUGCCGCCGGGCGCCAUGCCUGCAGGUCGACUCUAGAAAACAUG,binding signal,PUM1 PUF domain R1-EKK,2.94 log2 enrichment (interaction score)
GGCUAGAACUAGUGGAUCCCCCGGCGCCCGGCGGCUCGAGCCCGGGUAAGUGUAUAUAGUCUGCAUGCCGCCGGGCGCCAUGCCUGCAGGUCGACUCUAGAAAACAUG,binding signal,PUM1 PUF domain R4-PYD,5.78 log2 enrichment (interaction score)
GGCUAGAACUAGUGGAUCCCCCGGCGCCCGGCGGCUCGAGCCCGGGUAAGUGUUAAUAGUCUGCAUGCCGCCGGGCGCCAUGCCUGCAGGUCGACUCUAGAAAACAUG,binding signal,PUM1 PUF domain R5-LHS,5.04 log2 enrichment (interaction score)
same,binding signal,PUM1 PUF domain R5-GRT,3.02 log2 enrichment (interaction score)
same,binding signal,PUM1 PUF domain R5-RGA,1.01 log2 enrichment (interaction score)
GGCUAGAACUAGUGGAUCCCCCGGCGCCCGGCGGCUCGAGCCCGGGUAAGUGAAAAUAGUCUGCAUGCCGCCGGGCGCCAUGCCUGCAGGUCGACUCUAGAAAACAUG,binding signal,PUM1 PUF domain R6-SWS,3.49 log2 enrichment (interaction score)
same,binding signal,PUM1 PUF domain R6-VWH,7.07 log2 enrichment (interaction score)
GGCUAGAACUAGUGGAUCCCCCGGCGCCCGGCGGCUCGAGCCCGGGUAAGCGUAAAUAGUCUGCAUGCCGCCGGGCGCCAUGCCUGCAGGUCGACUCUAGAAAACAUG,binding signal,PUM1 PUF domain R8-KHV,2.09 log2 enrichment (interaction score)
GGCUAGAACUAGUGGAUCCCCCGGCGCCCGGCGGCUCGAGCCCGGGUAAGUGUAAAUAGUCUGCAUGCCGCCGGGCGCCAUGCCUGCAGGUCGACUCUAGAAAACAUG,binding signal,PUM1 PUF domain R6-RYC,4.42 log2 enrichment (interaction score)
same,binding signal,PUM1 PUF domain R6-SWS,4.04 log2 enrichment (interaction score)
same,binding signal,PUM1 PUF domain R5-GRT,2.94 log2 enrichment (interaction score)
same,binding signal,PUM1 PUF domain R6-GWR,6.56 log2 enrichment (interaction score)
GGCUAGAACUAGUGGAUCCCCCGGCGCCCGGCGGCUCGAGCCCGGGUAAGUGUCAAUAGUCUGCAUGCCGCCGGGCGCCAUGCCUGCAGGUCGACUCUAGAAAACAUG,binding signal,PUM1 PUF domain R5-LHS,2.24 log2 enrichment (interaction score)
same,binding signal,PUM1 PUF domain R5-GRT,0.6 log2 enrichment (interaction score)
same,binding signal,PUM1 PUF domain R5-RGA,2.27 log2 enrichment (interaction score)
GGCUAGAACUAGUGGAUCCCCCGGCGCCCGGCGGCUCGAGCCCGGGUAAGUGCAAAUAGUCUGCAUGCCGCCGGGCGCCAUGCCUGCAGGUCGACUCUAGAAAACAUG,binding signal,PUM1 PUF domain R6-GWR,3.5 log2 enrichment (interaction score)
GGCUAGAACUAGUGGAUCCCCCGGCGCCCGGCGGCUCGAGCCCGGGUAAGGGUAAAUAGUCUGCAUGCCGCCGGGCGCCAUGCCUGCAGGUCGACUCUAGAAAACAUG,binding signal,PUM1 PUF domain R8-KHV,2.26 log2 enrichment (interaction score)
GGCUAGAACUAGUGGAUCCCCCGGCGCCCGGCGGCUCGAGCCCGGGUAAGUGUGAAUAGUCUGCAUGCCGCCGGGCGCCAUGCCUGCAGGUCGACUCUAGAAAACAUG,binding signal,PUM1 PUF domain R5-GRT,2.87 log2 enrichment (interaction score)
